Test results published in PubChem BioAssay (NCI).
This is part of a sample that, as a whole, favours compounds with a hit. Of some 79,000 tested, about 15% had one in any assay. Values without a mark were called inactive. The source made the active and inactive calls. Cut-off read from the data, not from the text of the source: active = growth inhibition above about 70%; inactive = the rest.

Legend:
[1] = NCI Yeast Anticancer Drug Screen. Data for the rad50 strain (AID 155);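 note: 0% = growth of vehicle-only cultures of the same strain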; settings: S. cerevisiae rad50 strain growth inhibition; at 50.0 µM; active compounds read high
Method in brief: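 Cells are treated with compound, grown, and their growth is then scored against vehicle-only cultures of the same repair-deficient yeast strain.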

[2] = NCI Yeast Anticancer Drug Screen. Data for the mec2-1 strain (AID 157); settings: S. cerevisiae mec2-1 strain, at 50.0 µM, active compounds read high
Method in brief: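 Test agents were screened against the mec2-1 yeast strain, with defined DNA repair or cell cycle alteration. Growth was scored as inhibition against vehicle-only controls.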

[3] = NCI Yeast Anticancer Drug Screen. Data for the sgs1 mgt1 strain (AID 161);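 note: 0% = growth of cultures given vehicle only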; settings: S. cerevisiae sgs1 mgt1 strain, at 50.0 µM, active compounds read high
Method in brief: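 Mutant yeast exposed to compound; growth scored against vehicle-only wells.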

[4] = NCI Yeast Anticancer Drug Screen. Data for the cln2 rad14 strain (AID 165);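 note: 0% = growth equal to vehicle treated cultures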; settings: S. cerevisiae cln2 rad14 strain, at 50.0 µM, active compounds read high
Method in brief: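 Growth of compound-exposed yeast (cln2 rad14 genotype) measured and expressed as inhibition relative to vehicle.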

[5] = NCI Yeast Anticancer Drug Screen. Data for the bub3 strain (AID 167); settings: S. cerevisiae bub3 mutant strain, at 50.0 µM, active compounds read high
Method in brief: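 Part of a panel of yeast mutants defective in DNA damage repair or cell cycle regulation. Each strain is grown with compound, and inhibition is calculated relative to solvent-treated cultures.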

[6] = NCI Yeast Anticancer Drug Screen. Data for the mlh1 rad18 strain (AID 175); settings: S. cerevisiae mlh1 rad18 strain growth inhibition; at 50.0 µM; active compounds read high
Method in brief: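 In this whole-cell yeast screen, a strain with altered DNA damage repair is challenged with compound, and its growth is measured against matched vehicle-treated controls.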

SMILES	growth inhibition [1]	growth inhibition [2]	growth inhibition [3]	growth inhibition [4]	growth inhibition [5]	growth inhibition [6]
CC1=C(C#N)C(C#N)(C#N)C(NN(C)C)C1 (centres undefined)	8.3%	20.9%	1.5%	-8.6%	-15.9%	-40%
O=C(c1ccccc1)C1CCC(C(=O)c2ccccc2)C1=O (centres undefined)	15.8%	14.3%	-8%	17.9%	7.3%	-17.2%
C1=C(c2ccccc2)C(c2ccccc2)=C(c2ccccc2)C(c2ccccc2)C(c2ccccc2)=N1 (centres undefined)	2.75%	10.2%	-2.95%	21.4%	-2.5%	8.55%
OCCN(CCO)c1cc(/C=C/c2cccc3ccccc23)nc2ccccc12	56.9%	11.3%	39.6%	3.85%	-6.5%	37.4%
CC1(CO)CCCC2(C)C3=CC(=O)CCC3CCC12 (centres undefined)	-6.7%	-1.9%	-12.8%	-0.35%	-8.95%	-3.15%
COc1ccc2c(c1)CN(Cc1ccccc1)CO2	3.85%	-3.4%	6%	-17.4%	13%	11.7%
CCCCCCCC(=O)OCC(COC(=O)CCCCCCC)OC(=O)CCCCCCC	40.8%	3.6%	1.6%	-33.5%	9.55%	27.1%
CSc1ccc(C2OC(=O)c3ccccc32)c2ccccc12 (centres undefined)	20.4%	-11.6%	21.2%	8.25%	-14.8%	5.1%
CS(=O)CC(Nc1ccccc1)c1ccccc1 (centres undefined)	-3.75%	-12.8%	-10.6%	2%	-25.6%	-3.45%
COc1ccc2c(O)cc(C(=O)O)c(-c3ccccc3)c2c1	-4.7%	-12.8%	-3.95%	-17.5%	5.05%	-22.6%
CC(C)NNC(N)=O	-0.2%	1.7%	-0.8%	-8.1%	12.4%	-5.65%
CC1CCC(=O)C(C(=O)CC2CC(=O)NC(=O)C2)C1 (centres undefined)	31.6%	1.45%	19.7%	-30.3%	2.3%	4.55%
CN1c2ccccc2Nc2cc(C#N)ccc21	-0.7%	-8.3%	14.8%	-30.4%	19.2%	5.7%
C=CCN1C(SC)=NC(=O)C1(c1ccccc1)c1ccccc1	14.8%	9.95%	8.75%	-10.2%	10.2%	22.8%
Cc1c2cccc(Br)c2c[n+]2ccccc12	20.9%	18.4%	39%	-21.4%	1.3%	31.1%
NNC(=O)CCC(=O)Nc1ccc(Cl)cc1Cl	-19.9%	0.65%	-8.25%	26.9%	5.1%	30.9%
CCSc1ccc2c3c(cccc13)C(=O)N(CCc1ccccn1)C2=O	-0.6%	-14.1%	11.8%	2.25%	6.2%	2.8%

SMILES	growth inhibition [1]	growth inhibition [2]	growth inhibition [3]	growth inhibition [4]	growth inhibition [5]	growth inhibition [6]
CCCN(CCC)CC(O)c1cccc2c1cc(Cl)c1ccccc12 (centres undefined)	99.6% (active)	99.7% (active)	99.8% (active)	99% (active)	91.3% (active)	99.7% (active)
O=C1CCCCC1COCC1CCCCC1=O (centres undefined)	-4.8%	2.65%	-2.15%	-17.6%	5.25%	-21.4%
COc1ccc2c(ccc3[nH]c4c(C)cnc(NCCCN)c4c32)c1	-39.6%	-31.8%	-29.3%	-15.1%	-17.4%	-39.8%
COc1ccc(Nc2ccnc(N)n2)cc1	5.15%	-27.4%	1.25%	-0.35%	14.2%	-13.2%
CO[Si](C)(C)OC	-6.65%	-32%	-7.15%	0.3%	-6.15%	-13.9%
O=C(Oc1ccc([N+](=O)[O-])cc1)C1CCCN1C(=O)OCc1ccccc1 (centres undefined)	-6.55%	-13.7%	7.55%	8.5%	7.2%	0.15%
CC(=O)NC1C(SC(=O)NCCCl)OC(COC(C)=O)C(OC(C)=O)C1OC(C)=O (centres undefined)	-7.75%	-8.6%	-3.2%	-16.8%	-27.3%	-4.3%
Nc1nc2nsnc2nc1N	1.9%	12.3%	13.6%	-57.9%	1.2%	23.9%
Cc1cc[n+](CC(=O)CC(O)(C(F)(F)F)C(F)(F)F)cc1	-9%	5.7%	15.2%	-4.1%	-6.95%	-1.6%
[CH2+][B-]1(C)n2cc(Br)c[n+]2[B-](C)(C)[n+]2cc(Br)cn21	16.2%	16.8%	8.05%	9.8%	7.1%	22.6%
Cc1ccc(NC(=O)C(Br)C(Br)c2ccccc2)cc1Cl (centres undefined)	94.2% (active)	95.8% (active)	96.6% (active)	95.2% (active)	94.7% (active)	95.8% (active)
COc1cc(/C=C/c2ccc([N+](=O)[O-])cc2[N+](=O)[O-])ccc1O	24.3%	8.5%	28.6%	19.1%	9.25%	25.9%
CCCCCCCCCCCCCCCCS(=O)(=O)N/N=c1\cc(-c2ccccc2Cl)c2ccccc2n1C	-0.15%	-16.9%	1.95%	6.45%	-11.1%	3.35%
O=C(O)c1ccccc1SC(Sc1ccccc1C(=O)O)c1cccs1	12.4%	-9.65%	3.75%	-4.55%	6.25%	4%
CCOc1ccccc1NC(=O)CC(=O)N1N=C(C)C(N=Nc2ccccc2C(=O)O)C1=O (centres undefined)	18.1%	3.5%	1.6%	-2.3%	-3.35%	17.6%
Cn1c(=O)n2n(c1=O)[C@@H](c1ccccc1)[C@H]2c1ccccc1	29.8%	-45.4%	-9.85%	-5.85%	20.2%	-59.3%
CC(=O)NNC(=O)c1ccccc1CO	-18.8%	-15%	-4.55%	10.4%	-2%	20.9%
